Compound activity: PubChem, National Center for Advancing Translational Sciences (NCATS)
This is a sample that favours compounds with a hit; in the whole collection about 9.3% have one here.
Sm TGR inh – S. mansoni TGR enzyme inhibition; Q962Y6; purified TGR, DTNB reduction, TNB absorbance 405 nm; Potency, µM (highest dose often 114 µM), inactives show at the highest dose activity change, negative = inhibition, actives largely listed as inhibitors; hit rate 3% among 360,000; note: potency is the fitted concentration of half-maximal effect; nearly all actives have a fitted effect of over 60% in size
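Kinetic colorimetric format: TGR-catalysed, NADPH-driven DTNB reduction monitored via TNB absorbance. Enzyme dispensed at 20 nM; compound exposure 15 min at room temperature before reaction start.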
FMDV antiviral – foot and mouth disease virus antiviral activity; Potency, µM (doses to about 57.9 µM), for inactives: top-dose activity change, negative = inhibition, usual class: inhibitors; FMDV antiviral cell-based qHTS; hit rate 1.2% among 410,000; AID 1159524; calls by dose curve; tested in HEK293T cells; note: read-out not given here; potency is the fitted concentration of half-maximal effect; nearly all actives have a fitted effect of over 45% in size
Vaccinia mCherry – vaccinia inhibition (mCherry reporter); AID 720579; hit rate 0.63% among 310,000; Potency, µM (series often up to 36.5 µM), without a hit: top-dose activity change, negative = inhibition, hits mostly inhibitors; Vaccinia virus mCherry reporter infection, fluorescence; calls by dose curve; tested in A549 cells; note: potency is the fitted concentration of half-maximal effect; nearly all actives have a fitted effect of over 35% in size
HCMV inh – inhibitors of human cytomegalovirus; HFF cells, HCMV-luciferase reporter, 72 h; active compounds read low; activity change, negative = inhibition, % at 57.5 µM; hit rate 4.5% among 410,000; AID 1259415; in the data active = activity change below about -60%; inconclusive = no clear call, values can overlap the other calls; inactive = above about -39%
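Steps: HFFs plated, 16 h 37C; compounds added; HCMV-luciferase added to MOI 1 PFU/cell; 72 h 37C; OneGlo reagent, 5 min room temperature; luminescence read, normalized to controls.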
VACV Venus inh – vaccinia inhibition (Venus reporter) | Vaccinia virus Venus reporter expression, fluorescence | Potency, µM (series often up to 36.5 µM), inactives show top-dose activity change, negative = inhibition, hits mostly inhibitors | hit rate 0.46% among 330,000 | AID 720580; calls by dose curve; tested in A549 cells; note: potency is the fitted concentration of half-maximal effect; nearly all actives have a fitted effect of over 30% in size
HCV inh – inhibitors of hepatitis C virus infection; Huh7.5.1 HCVcc-Cre infection, luciferase reporter, 44 h; Potency, µM (doses to about 41.8 µM), for the others: at the top dose activity change, negative = inhibition, most hits filed as inhibitors; hit rate 3.4% among 340,000; AID 651820; note: potency is the fitted concentration of half-maximal effect
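Cells seeded at 1,000/well and cultured 4 h, then compounds added followed by HCVcc-Cre virus (~0.5 moi). After 44 h further culture, luciferase substrate was added, plates held 15 min at room temperature, and luminescence read for 15 sec.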
* marks the source's active call; other numbers are inactive results; i = inactive; ? = inconclusive; nt = not tested or not shown; ! = not confirmed by another sample; [ ] = remark or other dose. Unless noted, calls come from the whole dose curve; as a rule, active = well fitted curve in the direction sought with a large enough effect; inconclusive = small, poorly fitted or top-dose-only effect, or another doubt; inactive = no such curve, though single readings can be large; an effect the other way counts as inactive or inconclusive. % is set by controls: 0 for no effect and ±100 for the full control effect.

SMILES | Sm TGR inh | FMDV antiviral | Vaccinia mCherry | HCMV inh | VACV Venus inh | HCV inh
CN1CCN(c2ccccc2NC(=O)c2ccc(-c3ccc(Cl)cc3Cl)o2)CC1 | 10% | ? | nt | -39 | nt | 10µM*
COc1ccc(CCNC(=O)CSc2cn(Cc3cccc(C)c3)c3ccccc23)cc1OC | 1% | 0% | ? | 24 | ? | 10µM*
CC(Oc1ccc(F)cc1)C(=O)Nc1ccc(S(=O)(=O)NC2=NCCCCC2)cc1 (configuration not stated) | -4% | -5% | nt | -27 | nt | 1%
Cc1cc(C)c(Cn2c3ccccc3c3cnn(CC(=O)NCc4ccccn4)c(=O)c32)c(C)c1 | 1% | ? | -24% | -62*! | -2% | ?
CCOc1cc(N2CCOCC2)c(OCC)cc1NC(=O)COC(=O)CCn1c(C)csc1=O | -9% | -21% | i | -34 | -21% | -7%
CC1CC2C3CCC4=CC(=O)C=C[C@]4(C)[C@@]3(Cl)C(O)C[C@]2(C)C1(OC(=O)c1ccco1)C(=O)CCl (some centres not stated) | nt | 4% | i | nt | 0% | nt
COc1cc(C(=O)Oc2cccc(/C=N/NC(=O)c3cc(C)[nH]n3)c2)cc(OC)c1OC | -1% | -2% | -20% | 32 | -2% | ?
CCc1cccc(OCC(=O)Nc2ccc(S(=O)(=O)Nc3onc(C)c3C)cc2)c1 | 0% | -18% | i | 0 | -4% | 1%
N#Cc1c(-c2ccco2)nc(SCc2ccc(F)cc2)[nH]c1=O | -27% | -25% | -9% | -7 | -7% | -8%
CS(=O)(=O)N(CCc1ccccc1)CC(=O)N1CCc2ccccc2C1 | -1% | -16% | -24% | -24 | -16% | 7%
COc1ccccc1-c1c(C)nn2c(N3CCC(C)CC3)cc(C)nc12 | 7% | 25µM* | -5% | -28 | -2% | 10µM*
CC(=O)Nc1ccc(S(=O)(=O)Nc2ccc3nc(C)sc3c2)cc1 | nt | -11% | -17% | -76* | 8% | ?
Cc1cccc(CNC(=O)c2ccc3nc(Cc4ccccc4)oc3c2)c1 | 3% | 1% | -11% | 4 | 3% | nt
O=C(N/C=C/c1ccco1)NCc1ccccc1 | 25µM* | -7% | -1% | -29 | -12% | -72%
COc1cccc(/C=C2\CCc3ccccc3C2=O)c1 | 1% | -66% | i | 0 | -14% | -3%
COCC1CCN(Cc2cn[nH]c2-c2cc(OC)c(OC)c(OC)c2)CC1 | -31% | 8% | -26% | 47 | 2% | 6%
O=C(Nc1cccc2c1CCCC2)c1cc([N+](=O)[O-])ccc1Cl | -24% | ? | -5%[1.46 µM] | -105* | -24% | ?
COc1cccc(Nc2nnc(SCc3cc([N+](=O)[O-])cc4c3OCOC4)s2)c1 | 2% | 16µM* | nt | -10 | ? | 11µM*
O=C(CCNC(=O)c1ccc(Br)cc1)Nc1ccc(S(=O)(=O)N2CCCCC2)cc1 | 4% | -2% | -14% | -19 | -11% | 9%
COc1ccccc1C(=O)Nc1ccc2c(c1)CCCN2C(=O)c1ccccc1 | -18% | -8% | -18% | ? | -15% | ?
C[C@@H]1CC[C@]2(C(=O)O)CC[C@]3(C)C(=CCC4[C@]56CC[C@@](O)(OC5)C(C)(C)C6CC[C@]43C)C2[C@H]1C (some centres not stated) | -1% | ? | -25% | nt | -22% | 2µM*
COc1cc(/C=N\N=C2/SC(CC(=O)O)C(=O)N2c2ccc(O)cc2)ccc1O (configuration not stated) | -16% | nt | -8% | 47 | -16% | 10%
c1cncc(-c2nc(NCc3ccco3)c3ccccc3n2)c1 | 25µM* | -19% | i | 35 | -14% | 10µM*
COc1cc(C(=O)c2ccc3c(c2)OCO3)cc(OC)c1OC | nt | -6% | ? | -83* | -15% | -11%
CCNC(=O)CSc1nnc(CN2CCCCCC2=O)n1-c1ccccn1 | -9% | -2% | 7% | 11 | -5% | 16%
O=C(Nc1cccnc1)C1(c2ccccc2)CCCC1 | 7% | -16% | -6% | 10 | -3% | 9%
